From PubChem BioAssay AID588855 (National Center for Advancing Translational Sciences (NCATS), 2011)
In all, about 410,000 compounds went through this assay and about 5,000 (1.2%) were called active. Another 13% or so got no clear call; they are omitted. Calls follow the shape of the dose curve; as a rule, active = well fitted inhibition curve with a large enough effect; inconclusive = small, poorly fitted or top-dose-only effect; inactive = no such curve, though single readings can be large or run the other way. What follows is part of a selection rich in actives, with near analogues and random picks from the rest.
Potency is read from the fitted curve at half-maximal effect.

Test: qHTS for Inhibitors of TGF-b; also: nearly all actives have a fitted effect of over 65% in size
Conditions: HepG2 CAGA-GFP TGF-b/SMAD3 reporter, GFP fluorescence, 18 h, TGF-beta stimulated, 500 pg/mL final; series mostly up to 46.1 µM; activity, negative = inhibition: at the top concentration
Source text: TGF-b is a main component in the TGF-b signaling pathway which plays diverse roles in cellular and development pathways. TGF-b is the mediated by the transcription factors Smads. Although the Smad-dependent pathway is the primary canonical TGF-b signaling node, TGF-b1 can also activate alternative signaling pathways, including those involving MAPK (ERK, JNK and p38). This interaction may mediate or enhance Smad-dependent responses, or can exert Smad-independent effects. The complexity of this signaling cascade allows the TGF-b superfamily to perform unique, overlapping or redundant functions. We believe that targeting the TGF-beta pathway at the Smad-transcription factor level may eliminate the consequences of disrupting the entire pathway and offer specificity without affecting other signaling pathways. Smad3 is the primary transducer of TGF-b's signals and Smad3 regulates many functions attributed to TGF-b signaling. We hypothesize that Smad3 inhibitors will selectively eliminate Smad3-specific TGF-beta signals without undesired off-target effects. We aim to identify Smad3-small molecule antagonists using a quantitative high throughput screening (qHTS) approach.
A high-throughput assay was developed to screen the NIH Molecular Libraries Small Molecule Repository (MLSMR). This is a cell based assay, where TGF-b is tagged with GFP. A counterscreen is run that looks at cytotoxicity (please see summary AID).
MH087449NIH Chemical Genomics Center [NCGC]
NIH Molecular Libraries Probe Centers Network [MLPCN]
Assay Submitter (PI): Sushil Rane, National Institute of […]
Suspensions of trypsinized HEPG2 CAGA-GFP cells were dispensed into white, tissue culture-treated, solid 1536-well plates at 5uL/well (1000 cells/well final concentration) in DMEM medium supplemented with 1% FBS. Plates were incubated at 37 degrees C for 2 hours, after which 23 nL of compounds or DMSO were delivered to each well using a pin tool. One uL of recombinant TGF-beta in DMEM (1% FBS) was then dispensed (500 pg/mL final concentration), and plates were incubated at 37 degrees C for 18 hours. The plates were measured on an Acumen eX3 Explorer plate reader for GFP fluorescence (ex488/em500-530). GFP values were calculated by determining the mean GFP fluorescence of individual cells, and compiling these values for each well to determine a total well GFP signal. The %Activity was determined from the corrected fluorescence values. A titration of the known TGF-B inhibitor SB431542 was included to monitor plate performance, while unstimulated HEPG2 (-TGF-B) control wells were used to normalize %Activity of identified inhibitors; unstimulated wells corresponded to 100%Activity (full inhibition), while stimulated cell controls (+DMSO) were used to normalize 0%Activity (no inhibition).
Concentration-response curves were fitted to the signals arising from the resulting fluorescence. The concentration-effect curves were then classified based on curve quality (r2), response magnitude and degree of measured activity, and compounds were subsequently categorized based on their curve class.
In the case of N#Cc1ccc[n+](CC(=O)c2ccc(F)cc2)c1, the “activity, negative = inhibition” value was -10.5% (inactive).
In the case of COc1ccccc1CNC(=O)NCc1noc2ccc(C)cc12, the “activity, negative = inhibition” value was 1.22% (inactive).
With CCc1ccc(-n2nnc(-c3nc(-c4ccccc4)no3)c2C)cc1 the “activity, negative = inhibition” value was -34.3% (inactive).
With Cc1ccc(Cl)cc1NC(=O)NC1COc2ccccc2C1 (stereo unspecified) the “activity, negative = inhibition” value was 64.3% (inactive).
In the case of COc1cc(C(=O)N2CCC(c3ccncc3)CC2)cc(OC)c1OC, the “activity, negative = inhibition” value was 0.25% (inactive).
For CCC(=O)N1CCc2cc(S(=O)(=O)NC(Cc3ccccc3)C(=O)NCc3ccc(C)cc3)ccc21 (stereo unspecified), the “activity, negative = inhibition” value was -28.1% (inactive).
In the case of Nc1ccc(Nc2ccccc2)cc1, the Potency was 14.1 µM (active).
In the case of Cn1c(=O)c2c(SCC(=O)NCC3CCCO3)nc(-c3ccccc3F)nc2n(C)c1=O (stereo unspecified), the “activity, negative = inhibition” value was -1.79% (inactive).
In the case of CC1=C(c2ccc(C)cc2)S(=O)(=O)NC1=NCCCN1CCN(c2cc(C)ccc2C)CC1, the Potency was 20 µM (active).
In the case of O=C(Nc1ccc(Br)cn1)c1ccc([N+](=O)[O-])o1, the Potency was 10 µM (active).
With O=S(=O)(c1ccc(Br)cc1)c1nnn2c1nc(NC1CCCCCC1)c1sccc12 the “activity, negative = inhibition” value was 43.2% (inactive).
For Fc1ccccc1Cc1ccc(Cl)nn1, the “activity, negative = inhibition” value was -7.59% (inactive).
With CCOC(=O)Nc1ccc2c(c1)N(C(=O)CN1CCN3CCCC3C1)c1ccccc1CC2 (stereo unspecified) the “activity, negative = inhibition” value was -0.581% (inactive).
In the case of Cc1ccc(C)c(S(=O)(=O)N2CCN(CC(=O)Nc3ccc([N+](=O)[O-])cc3)CC2)c1, the Potency was 8.91 µM (active).
With CC(C)(C)c1ccc(C(=O)C[n+]2cccc3cc(Cl)ccc32)cc1 the “activity, negative = inhibition” value was -12.3% (inactive).
In the case of CN1CCN(c2oc(-c3ccc(COc4ccc(Cl)cc4)o3)nc2C#N)CC1, the “activity, negative = inhibition” value was -13.8% (inactive).
With Cc1cccc(N(C)C(=O)CS(=O)(=O)c2cccc3nsnc23)c1 the “activity, negative = inhibition” value was -0.304% (inactive).
With O=S(=O)(Nc1cccc2cccnc12)c1cccc2cccnc12 the Potency was 1.78 µM (active).
With Cc1nc2ccccn2c(=O)c1NC(=O)c1c(F)cccc1F the “activity, negative = inhibition” value was -43.5% (inactive).
In the case of COc1ccc(S(=O)(=O)NCCCCOc2ccc(Cl)cc2)cc1, the Potency was 12.6 µM (active).
For Cc1ccccc1CCNC(=O)C1CCN(c2nc3ccccc3nc2C(F)(F)F)CC1, the “activity, negative = inhibition” value was -5.82% (inactive).
With CCOc1ccc(CCNC(=O)Cn2nc(CC)n3c(cc4sc(CC)cc43)c2=O)cc1OCC the “activity, negative = inhibition” value was -29.1% (inactive).
For CCCCN(C)S(=O)(=O)c1ccc(C(=O)Nc2sc3c(c2C(N)=O)CC(C)(C)NC3(C)C)cc1, the “activity, negative = inhibition” value was -1.07% (inactive).
In the case of Cc1ccc(S(=O)(=O)N/N=C(\c2ccccc2)C2CC2)cc1, the “activity, negative = inhibition” value was 10.5% (inactive).
For Cc1ccccc1-c1n[nH]c(=S)n1/N=C/c1ccc(-c2ccccc2Br)o1, the “activity, negative = inhibition” value was 1.01% (inactive).
In the case of CN(CC(=O)Nc1ccccc1C(F)(F)F)C(=O)Cc1ccccc1F, the “activity, negative = inhibition” value was -1.45% (inactive).
